Source: PubChem BioAssay (EPA / NIEHS)
Calls of active or inactive are those of the source. The calls were made as follows: active = hit-call score of the fitted dose curve at least 0.9, where 1 is the maximum; inactive = score below 0.9.

The compounds below were run on UDP glucuronosyltransferase (UGT1A6), UGT1A6 (gene 54578) (assay: LTEA_HepaRG_UGT1A6: Life Technologies and Expression Analysis (LTEA) Assay for UDP glucuronosyltransferase (UGT1A6) using HepaRG (AID 2283539)). Details: mRNA level, 48 h; actives raise or lower the signal.
Protocol: LTEA_HepaRG is a cell based, multiplexed-readout assay that uses HepaRG, a human liver cell line, with measurements taken at 48 hours after chemical dosing on a 96-well plate.LTEA_HepaRG_UGT1A6 is one of 102 assay component(s) measured in the LTEA HepaRG cell culture assay. It is a marker of NR mediated metabolism.Data from the assay component LTEA_HepaRG_UGT1A6 was analyzed into 1 endpoint. This assay endpoint, LTEA_HepaRG_UGT1A6, was analyzed with bidirectional fitting relative to DMSO as the negative control and baseline of activity. Using a type of inducible reporter, measures of mRNA induction for gain or loss-of-signal activity can be used to understand regulation of transcription factor activity. To generalize the intended target to other relatable targets, this assay endpoint is annotated to the transferase intended target family, where the subfamily is glucuronosyltransferase.
A total of 1060 chemcials from the ToxCast library were tested in eight-point concentration-response experiments. Cell culture and cytotoxicity assays were conducted at Thermo Fisher Scientific's Custom Services facility (Madison, WI). A single lot of human HepaRG cells (Thermo Fisher Scientific, Frederick, MD) was used for the cell culture experiments. 96-well format collagen type I coated plates of human HepaRG cells were prepared using established methods. Briefly, cryopreserved HepaRG cells were thawed, plated at a density of approximately 100,000 cells/well in HepaRG Thaw, Plate, and General Purpose media (HPRG770, Thermo Fisher Scientific), and incubated for 48 hours. 0.5% DMSO was selected as vehicle control to balance the requisite need of DMSO in HepaRG cultures to maintain differentiation (for example, baseline metabolism, proportions of hepatocytes vs. cholangiocytes), while enabling further hepatic receptor pathway activation (for example, PXR and CAR) in response to chemical exposure. 48 hours after plating, the culture medium was replaced with HepaRG Serum-Free Incudtion Media. Cells were exposed to each test chemical in duplicate and maintained in CO2 incubators for another 48 hours. Chemical plates were thawed to room temperature and 200x concentrations of treatment groups were prepared. 8-point conentration-reponse curves were made with the highest exposure at 100 uM, followed by half-log dilutions, all in 0.5% DMSO. Each test plate contained variouse controls, induction positive controls (1mM phenobarbital), cytotoxicity positive controls ([…] aflatoxin B1), vehicle controls (0.5% DMSO), and total lysis controls (0.5% DMSO). Cell morphology images were taken using an Essen IncuCyte FLR automated microscope, with six 96-well plates imaged in about 24 minutes. Images were captured and exported and JPEG files. Spent culture media was transfered to black-well plates for the LDH assay, and remaining media was sorted at -80 C for later use. Cells were treated with RLT buffer and frozen until shipped for gene expression analysis. Total RNA was isolated from the cell suspension in 75 uL of Buffer RLT (Qiagen, Germantown, MD 20874) by Quintiles/Expression Analysis (Durham, NC) using a custom isolation procedure. Total RNA from each plate well was transferred to a preamplification plate. Fluidigm's 96.96 Dynamic ArrayTM (Fluidigm, Amsterdam, the Netherlands) technology was used for gene expression analyses by quantitative reverse transcription polymerase chain reaction (qRT-PCR, performed by Quintiles/Expression Analysis, Durham, NC)89. Standard TaqManTM Assays (Applied Biosystems/ThermoFisher Scientific, Foster City, CA) were used to assess the expression of 93 genes selected based on their selectivity and sensitivity to important hepatic receptors known to be modulated by environmental chemicals; importance in human hepatocyte functionality; and hepatotoxicity. […]

SMILES	outcome	AC50
O=C(O)[C@H](O)[C@@H](O)C(=O)O	inactive	–
c1ccc2c(c1)-c1cccc3c1c-2cc1ccccc13	inactive	–
c1ccc2cc3ccccc3cc2c1	inactive	–
COCc1nnc(-c2ccc[n+]([O-])c2)n1-c1c(Cl)c(Cl)cc2[nH]c(=O)c(=O)[nH]c12	inactive	–
NC(=O)N1c2ccccc2C=Cc2ccccc21	inactive	–
C[C@@H](Oc1ccc(CNC(=O)c2cccnc2Oc2ccc3c(c2)OCO3)c(F)c1)C(=O)O	inactive	–
CCCOc1ccc(S(=O)(=O)N2CCN(CC)CC2)cc1-c1nc2c(CC)n(Cc3ccccn3)nc2c(=O)[nH]1	inactive	–
CC(C)c1nnc2ccc(-c3ocnc3-c3cc(F)ccc3F)cn12	–	80.3 µM (active)
CCCCOC(=O)c1ccccc1	inactive	–
O=c1[nH]cnc2c1ncn2[C@H]1CC[C@@H](CO)O1	inactive	–
OCCOCCOCCO	inactive	–
C[C@]12C=CC(=O)C=C1CC[C@H]1[C@@H]3C[C@@H](O)[C@](O)(C(=O)CO)[C@@]3(C)C[C@H](O)[C@@]12F	inactive	–
CCOc1ccc2[nH]cc(C(=O)NCc3ccccc3)c(=O)c2n1	inactive	–
COS(C)(=O)=O	inactive	–
OCc1ccccc1	inactive	–
Cc1ccc(S(=O)(=O)NC(=O)NN2CCCCCC2)cc1	inactive	–
NC(N)=O	inactive	–
CCCCN1C(=O)[C@@H]([C@H](O)C2CCCCC2)NC(=O)C12CCN(Cc1ccc(Oc3ccc(C(=O)O)cc3)cc1)CC2	–	10 µM (active)
O=C(NO)C1(NS(=O)(=O)c2ccc(Oc3ccc(F)cc3)cc2)CCOCC1	–	77.7 µM (active)
Cc1nccn1-c1ccc(Sc2cccc(C3(C(N)=O)CCOCC3)c2)cc1	–	19.1 µM (active)

SMILES	outcome	AC50
O=S(=O)(O)c1ccc(N=Nc2c(O)ccc3cc(S(=O)(=O)O)ccc23)cc1	inactive	–
CC(=O)c1ccccc1	inactive	–
CC1(C)C(=O)N(Cl)C(=O)N1Cl	inactive	–
CCCCCCOC(=O)CC(CC(=O)OCCCCCC)(OC(=O)CCC)C(=O)OCCCCCC	inactive	–
O=C1CN(N=Cc2ccc([N+](=O)[O-])o2)C(=O)N1	inactive	–
CCCCCCCCCC	inactive	–
CNC(C)=O	inactive	–
Cc1ncc([C@@H](CCCCCCc2ccc3c(n2)NCCC3)CC(=O)O)cn1	inactive	–
c1ccc(C(O[C@@H]2CCCN(CCc3ccc4c(c3)OCO4)C2)c2ccccc2)cc1	–	83 µM (active)
NC(=O)N(O)[C@@H]1COc2cc(OCc3ccccc3)ccc21	inactive	–
O=S1(=O)CCCO1	inactive	–
CCCCCCCC/C=C\CCCCCCCC(=O)OC[C@@H](O)[C@H]1OC[C@H](O)[C@H]1O	inactive	–
Cn1c(=O)c2[nH]cnc2n(C)c1=O	inactive	–
NNC(=O)c1ccncc1	inactive	–
O=C(O)c1ccc2c(c1)nc(C(=O)NC1CCN(C3CC3)CC1)n2Cc1cc(-c2ccc(Cl)s2)on1	inactive	–
c1ccc2ncccc2c1	inactive	–
CC(C)CCCCCCOC(=O)C1CCCCC1C(=O)OCCCCCCC(C)C (stereo not given)	inactive	–
OCC(CO)(CO)CO	inactive	–
COc1cc2c(c(OC)c1OC)-c1ccc(OC)c(=O)cc1[C@@H](NC(C)=O)CC2	–	0.237 µM (active)
CCCCCCCCCCCCCCCCOS(=O)(=O)O	inactive	–
